What all share (details): mRNA level, 48 h; actives raise or lower the signal
Read-out in assay [1]: matrix metalloproteinase-10 (MMP10), MMP10 (gene 4319)
Put plainly: LTEA_HepaRG_MMP10: Life Technologies and Expression Analysis (LTEA) Assay for matrix metalloproteinase-10 (MMP10) using HepaRG (AID 2283517). Put shortly:
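In differentiated HepaRG cultures kept in 0.5% DMSO, test chemicals act for 48 h over an eight-point range with a top dose of 100 uM. Expression is then quantified by TaqMan RT-PCR against ACTB, GAPDH and POLR2A.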

Read-out in assay [2]: MYC, MYC (gene 4609)
The experiment in a line: LTEA_HepaRG_MYC: Life Technologies and Expression Analysis (LTEA) Assay for MYC using HepaRG (AID 2283518). In a few lines: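 qRT-PCR read-out of MYC transcript (Fluidigm TaqMan, housekeeping-normalized) after 48 h chemical exposure of HepaRG cells; eight concentrations, top 100 uM, half-log steps. Bidirectional curve fitting against 0.5% DMSO vehicle baseline.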

Read-out in assay [3]: matrix metalloproteinase-3 (MMP3), MMP3 (gene 4314)
The experiment in a line: LTEA_HepaRG_MMP3: Life Technologies and Expression Analysis (LTEA) Assay for matrix metalloproteinase-3 (MMP3) using HepaRG (AID 2283519). In a few lines: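 Human liver HepaRG cultures received chemicals (top concentration 100 uM, 0.5% DMSO) for 48 h in duplicate. MMP3 mRNA induction or loss was then assessed via TaqMan qRT-PCR with housekeeping-gene normalisation.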

Read-out in assay [4]: Paternally Expressed 10 (PEG10), PEG10 (gene 23089)
The experiment in a line: LTEA_HepaRG_PEG10: Life Technologies and Expression Analysis (LTEA) Assay for Paternally Expressed 10 (PEG10) using HepaRG (AID 2283520).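 On AC50: differentiated HepaRG human liver cells in serum-free induction medium with 0.5% DMSO; PEG10 transcript by qRT-PCR normalised to ACTB GAPDH and POLR2A.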 In a few lines:
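PEG10 transcript measured by Fluidigm qRT-PCR, normalized to three housekeeping genes, in HepaRG cells treated 48 h (highest 100 uM, half-log steps, 0.5% DMSO vehicle). Cells plated 48 h before switching to serum-free induction medium.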

Read-out in assay [5]: Protein phosphatase 2A (PPP2R4), PTPA (gene 5524)
Put plainly: LTEA_HepaRG_PPP2R4: Life Technologies and Expression Analysis (LTEA) Assay for Protein phosphatase 2A (PPP2R4) using HepaRG (AID 2283522). In a few lines:
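Expression was quantified by Fluidigm qRT-PCR normalised to three housekeeping genes after 48 h treatment. Human HepaRG cells received an 8-point series from 100 µM downward by half-logs, in duplicate with 0.5% DMSO vehicle and 1 mM phenobarbital as induction control.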

Read-out in assay [6]: solute carrier (SLC22A1), SLC22A1 (gene 6580)
The experiment in a line: LTEA_HepaRG_SLC22A1: Life Technologies and Expression Analysis (LTEA) Assay for solute carrier (SLC22A1) using HepaRG (AID 2283524).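 On AC50: differentiated human HepaRG liver cells in serum-free induction medium; TaqMan qRT-PCR normalized to ACTB GAPDH and POLR2A housekeeping genes.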 Put shortly: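 Transcript induction or suppression of SLC22A1 in human HepaRG cultures is scored after 48 h chemical treatment, with DMSO (0.5%) as baseline for bidirectional fitting. Concentrations span eight half-log points topping at 100 uM.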

Read-out in assay [7]: Pyruvate Dehydrogenase Kinase 4 (PDK4), PDK4 (gene 5166)
The experiment in a line: LTEA_HepaRG_PDK4: Life Technologies and Expression Analysis (LTEA) Assay for Pyruvate Dehydrogenase Kinase 4 (PDK4) using HepaRG (AID 2283525). In a few lines:
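Eight-point, half-log concentration series (max 100 uM, 0.5% DMSO) applied to differentiated HepaRG cells for 48 h in duplicate. Endpoint: PDK4 mRNA induction or repression by qRT-PCR against DMSO baseline.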

Read-out in assay [8]: NAD(P)H dehydrogenase [quinone] 1 (NQO1), NQO1 (gene 1728)
Put plainly: LTEA_HepaRG_NQO1: Life Technologies and Expression Analysis (LTEA) Assay for NAD(P)H dehydrogenase [quinone] 1 (NQO1) using HepaRG (AID 2283526). Put shortly: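 NQO1 transcript induction or loss measured by TaqMan qRT-PCR, referenced to three housekeeping genes and fitted bidirectionally against 0.5% DMSO. HepaRG cultures exposed 48 h, duplicate, eight-point half-log series, top 100 uM.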

Read-out in assay [9]: Nuclear factor erythroid 2-related factor 2 (Homo sapiens) (UniProt Q16236)
Put plainly: LTEA_HepaRG_NFE2L2: Life Technologies and Expression Analysis (LTEA) Assay for Nuclear factor erythroid 2-related factor 2 (NFE2L2) Transcription Factor using HepaRG (AID 2283527).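 On outcome: TaqMan qRT-PCR transcript level normalised to ACTB GAPDH and POLR2A housekeeping genes.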 Put shortly:
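Human liver HepaRG line treated in duplicate for 48 h with an eight-point series topping at 100 uM. Gene expression of NFE2L2 by qRT-PCR, bidirectionally fitted against the vehicle control.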

Read-out in assay [10]: succinate dehydrogenase complex iron sulfur subunit B (SDHB), SDHB (gene 6390)
The experiment in a line: LTEA_HepaRG_SDHB: Life Technologies and Expression Analysis (LTEA) Assay for succinate dehydrogenase complex iron sulfur subunit B (SDHB) using HepaRG (AID 2283528). Put shortly:
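HepaRG cells (~100,000/well, plated 48 h) exposed in duplicate for 48 h in serum-free induction medium to 8-point half-log series from 100 uM in 0.5% DMSO; mRNA by qRT-PCR normalised to ACTB, GAPDH, POLR2A; bidirectional fit versus DMSO.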

Read-out in assay [11]: Signal transducer and activator of transcription 3 (Homo sapiens) (UniProt P40763)
Put plainly: LTEA_HepaRG_STAT3: Life Technologies and Expression Analysis (LTEA) Assay for Signal transducer and activator of transcription (STAT3) using HepaRG (AID 2283529). Put shortly: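 In this transcriptional endpoint, HepaRG cultures receive test chemicals at up to 100 uM for 48 h, tested in duplicate. STAT3 mRNA is normalized to ACTB, GAPDH and POLR2A.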

Read-out in assay [12]: solute carrier (SLCO1B1), SLCO1B1 (gene 10599)
Put plainly: LTEA_HepaRG_SLCO1B1: Life Technologies and Expression Analysis (LTEA) Assay for solute carrier (SLCO1B1) using HepaRG (AID 2283530). Put shortly: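 SLCO1B1 transcript read by qRT-PCR (Fluidigm arrays), normalized to three housekeeping genes, after 48 h chemical exposure of HepaRG cells; bidirectional concentration-response fitting versus 0.5% DMSO baseline. Eight-point half-log series, maximum 100 uM.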

Read-out in assay [13]: sulfotransferase 2A1 (SULT2A1), SULT2A1 (gene 6822)
Put plainly: LTEA_HepaRG_SULT2A1: Life Technologies and Expression Analysis (LTEA) Assay for sulfotransferase 2A1 (SULT2A1) using HepaRG (AID 2283531). In a few lines: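 HepaRG, 48 h chemical exposure, 8-pt half-log curve from 100 uM in 0.5% DMSO, duplicates. Readout: TaqMan qRT-PCR of SULT2A1 mRNA, housekeeping-normalized. Bidirectional fit vs DMSO baseline.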

Read-out in assay [14]: Transforming Growth Factor (TGFA), TGFA (gene 7039)
Put plainly: LTEA_HepaRG_TGFA: Life Technologies and Expression Analysis (LTEA) Assay for Transforming Growth Factor (TGFA) using HepaRG (AID 2283532). Put shortly: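 Gene expression of TGFA was quantified by qRT-PCR after human HepaRG cells were treated for 48 h with test chemicals (eight concentrations, highest 100 uM, 0.5% DMSO). Activity in either direction was fitted relative to DMSO.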

Read-out in assay [15]: Transforming Growth Factor (TGFB1), TGFB1 (gene 7040)
The experiment in a line: LTEA_HepaRG_TGFB1: Life Technologies and Expression Analysis (LTEA) Assay for Transforming Growth Factor (TGFB1) Transporter using HepaRG (AID 2283533). Put shortly:
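qRT-PCR readout of TGFB1 transcript in HepaRG lysates, normalized to three housekeeping genes; gain or loss of signal fitted relative to 0.5% DMSO vehicle. Exposure: 48 h, 8-point curve from 100 uM, duplicate wells.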

Read-out in assay [16]: TIMP1, TIMP1 (gene 7076)
Put plainly: LTEA_HepaRG_TIMP1: Life Technologies and Expression Analysis (LTEA) Assay for TIMP1 using HepaRG (AID 2283534).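 Further: TaqMan qRT-PCR signal normalized to ACTB GAPDH and POLR2A housekeeping genes.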 In a few lines:
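HepaRG, 48 h exposure, 8-pt half-log series from 100 uM in 0.5% DMSO, duplicates; TIMP1 transcript by Fluidigm qRT-PCR, housekeeping-normalized; bidirectional curve fit vs DMSO baseline.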

Read-out in assay [17]: Tumor necrosis factor receptor 1 (TNFRSF1A), TNFRSF1A (gene 7132)
Put plainly: LTEA_HepaRG_TNFRSF1A: Life Technologies and Expression Analysis (LTEA) Assay for Tumor necrosis factor receptor 1 (TNFRSF1A) using HepaRG (AID 2283535). Put shortly: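 HepaRG, 48 h plating then 48 h chemical exposure, serum-free induction media; 8-pt CRC from 100 uM, half-log, 0.5% DMSO vehicle, duplicates. Readout: TaqMan qRT-PCR (Fluidigm), housekeeping-gene normalized; bidirectional fit vs DMSO.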

Read-out in assay [18]: Thyroid Hormone Responsive (THRSP), THRSP (gene 7069)
The experiment in a line: LTEA_HepaRG_THRSP: Life Technologies and Expression Analysis (LTEA) Assay for Thyroid Hormone Responsive (THRSP) using HepaRG (AID 2283536). Put shortly: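 Cell model: human HepaRG, approx. 100,000 cells/well, 0.5% DMSO vehicle. Exposure lasts 48 h; phenobarbital 1 mM serves as induction positive control. Gene expression is measured by qRT-PCR against three endogenous control genes.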

Read-out in assay [19]: Phosphatase and tensin (PTEN), PTEN (gene 5728)
Put plainly: LTEA_HepaRG_PTEN: Life Technologies and Expression Analysis (LTEA) Assay for Phosphatase and tensin (PTEN) using HepaRG (AID 2283523). Put shortly: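 Expression of PTEN is quantified in the human liver line HepaRG following two days of dosing (top concentration 100 uM, half-log dilutions, 0.5% DMSO). Values derive from bidirectional curve fitting relative to DMSO controls.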

As a reminder, the AC50 is the concentration giving half of the maximal activity seen.

Active and inactive are the calls of the source. How the source made its calls: active means hit-call score of the fitted dose curve at least 0.9, where 1 is the maximum; inactive means score below 0.9.

Signal transducer and activator of transcription 3 (Homo sapiens), sequence (P40763 whole entry, looked up): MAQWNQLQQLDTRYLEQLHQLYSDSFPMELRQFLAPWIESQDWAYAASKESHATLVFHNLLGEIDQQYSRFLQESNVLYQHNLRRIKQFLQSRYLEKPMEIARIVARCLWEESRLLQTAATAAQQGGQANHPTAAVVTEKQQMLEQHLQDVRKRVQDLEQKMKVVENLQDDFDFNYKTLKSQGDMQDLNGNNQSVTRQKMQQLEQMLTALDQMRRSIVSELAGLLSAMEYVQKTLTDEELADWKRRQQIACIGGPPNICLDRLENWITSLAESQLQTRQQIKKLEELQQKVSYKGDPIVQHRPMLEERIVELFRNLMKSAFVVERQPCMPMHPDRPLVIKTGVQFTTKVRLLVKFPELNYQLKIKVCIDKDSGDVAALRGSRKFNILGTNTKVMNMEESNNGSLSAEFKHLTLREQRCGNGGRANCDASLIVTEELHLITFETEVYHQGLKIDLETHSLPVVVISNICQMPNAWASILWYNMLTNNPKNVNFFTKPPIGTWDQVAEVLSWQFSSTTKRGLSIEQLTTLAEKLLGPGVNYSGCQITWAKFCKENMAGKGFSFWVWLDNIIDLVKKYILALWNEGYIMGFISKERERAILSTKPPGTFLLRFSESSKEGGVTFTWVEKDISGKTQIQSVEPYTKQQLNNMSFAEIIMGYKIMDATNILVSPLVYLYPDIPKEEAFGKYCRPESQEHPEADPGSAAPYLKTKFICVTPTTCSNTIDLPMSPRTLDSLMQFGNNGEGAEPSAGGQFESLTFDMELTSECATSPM
Nuclear factor erythroid 2-related factor 2 (Homo sapiens), sequence (Q16236 whole entry, looked up): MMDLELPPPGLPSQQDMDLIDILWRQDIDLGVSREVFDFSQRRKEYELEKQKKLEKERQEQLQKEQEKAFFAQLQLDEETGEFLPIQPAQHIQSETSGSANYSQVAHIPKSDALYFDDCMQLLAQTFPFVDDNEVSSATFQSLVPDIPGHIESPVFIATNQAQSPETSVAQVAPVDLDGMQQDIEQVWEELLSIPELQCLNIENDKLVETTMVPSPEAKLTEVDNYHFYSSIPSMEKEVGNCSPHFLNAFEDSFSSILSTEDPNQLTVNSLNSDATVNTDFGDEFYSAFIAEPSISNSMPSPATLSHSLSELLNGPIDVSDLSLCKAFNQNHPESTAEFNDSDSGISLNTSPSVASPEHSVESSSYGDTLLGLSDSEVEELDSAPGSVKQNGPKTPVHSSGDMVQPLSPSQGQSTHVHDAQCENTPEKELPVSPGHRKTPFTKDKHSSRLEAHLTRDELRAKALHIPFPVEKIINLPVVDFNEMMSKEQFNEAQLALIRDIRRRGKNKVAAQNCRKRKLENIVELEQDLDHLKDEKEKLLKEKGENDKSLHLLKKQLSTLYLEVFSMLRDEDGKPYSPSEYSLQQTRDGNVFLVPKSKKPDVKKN

For the compound `CC(=O)C(C)=CC1C(C)=CCCC1(C)C` (stereo not drawn), the outcome in assay [1], in assay [2], in assay [3], in [4], in assay [5] and in assay [6] was inactive. The outcome in assay [7], in assay [8], in [9], in assay [10], in assay [11] and in assay [12] was inactive. Also, the outcome in [13], in assay [14], in assay [15], in assay [16], in [17] and in assay [18] was inactive.

With `CC(=O)OC/C=C(\C)CCC=C(C)C`, the result in [1], in assay [2], in assay [3], in assay [4], in assay [5] and in assay [6] was inactive. The compound was classed as inactive in assay [7], in assay [8], in [9], in [10], in [11] and in assay [12]. The compound was called inactive in assay [13], in assay [14], in assay [15], in [16], in [17] and in assay [18].

Turning to `COc1ccc(S(=O)(=O)N2C(=O)[C@@](c3ccccc3OC)(N3C[C@H](O)C[C@H]3C(=O)N(C)C)c3cc(Cl)ccc32)c(OC)c1`, the AC50 in assay [1] was 50 µM (active); in [2], 76.5 µM (active); in [3] it was 50 µM (active); in [4], 21.5 µM (active); in [5] it was 32.4 µM (active); in assay [19] it was 16.8 µM (active). Further, the AC50 is 20.5 µM (active) in assay [6]; 13.9 µM (active) in [7]; 29.5 µM (active) in assay [8]; 83.2 µM (active) in assay [9]; 12.9 µM (active) in assay [10]; 50 µM (active) in assay [11]. In addition, the AC50 in assay [12] is 25.9 µM (active); in assay [13], 50.7 µM (active); in [14] it was 78.7 µM (active); in [15] it was 19.1 µM (active); in assay [18] it was 19.5 µM (active). The outcome in assay [16] and in assay [17] was inactive.

As to `CC(=O)OCCOCCOCCOC(C)=O`, the compound was called inactive in assay [1], in assay [2], in assay [3], in assay [4], in assay [5] and in assay [6]. Further, the result in [7], in assay [8], in [9], in assay [10], in [11] and in assay [12] was inactive. In addition, the compound was called inactive in [13], in [14], in assay [15], in [16], in assay [17] and in assay [18].

The record behind these values is PubChem BioAssay (EPA / NIEHS).
